From ChEMBL document CHEMBL1961873, “Compounds: GSK PKIS; Assays: Nanosyn kinase panel” (2012)

Columns and labels:
[1] = target: T1, Serine/threonine-protein kinase D2 (Homo sapiens) (UniProt Q9BZL6); conditions: at 1 µM;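 further: mean value of PRKD2 inhibition, from the GSK PKIS screening panel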
T1 sequence (whole entry): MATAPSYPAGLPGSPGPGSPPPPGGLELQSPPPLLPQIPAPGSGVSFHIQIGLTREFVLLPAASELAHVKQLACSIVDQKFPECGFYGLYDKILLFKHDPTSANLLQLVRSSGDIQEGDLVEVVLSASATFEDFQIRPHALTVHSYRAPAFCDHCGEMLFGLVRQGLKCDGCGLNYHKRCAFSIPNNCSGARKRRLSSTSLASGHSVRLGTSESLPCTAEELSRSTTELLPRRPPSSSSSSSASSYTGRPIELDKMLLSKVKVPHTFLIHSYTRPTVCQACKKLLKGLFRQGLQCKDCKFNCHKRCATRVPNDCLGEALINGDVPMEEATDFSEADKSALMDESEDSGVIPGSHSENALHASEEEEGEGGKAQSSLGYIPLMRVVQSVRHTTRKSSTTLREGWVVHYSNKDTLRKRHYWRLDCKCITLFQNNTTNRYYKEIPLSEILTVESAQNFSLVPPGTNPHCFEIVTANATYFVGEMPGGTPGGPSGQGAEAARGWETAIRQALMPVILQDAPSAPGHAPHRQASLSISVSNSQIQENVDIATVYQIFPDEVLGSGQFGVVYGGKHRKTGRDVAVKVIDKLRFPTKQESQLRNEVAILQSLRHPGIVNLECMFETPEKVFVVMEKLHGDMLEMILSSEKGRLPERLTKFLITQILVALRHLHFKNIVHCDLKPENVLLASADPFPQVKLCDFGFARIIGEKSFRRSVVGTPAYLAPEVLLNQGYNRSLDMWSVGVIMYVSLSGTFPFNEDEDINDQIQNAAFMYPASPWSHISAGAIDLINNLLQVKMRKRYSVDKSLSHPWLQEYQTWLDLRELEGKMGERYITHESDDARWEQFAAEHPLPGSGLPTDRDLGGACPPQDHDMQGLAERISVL

[2] = target: T2, Serine/threonine-protein kinase D3 (Homo sapiens) (UniProt O94806); conditions: at 0.1 µM
T2 sequence (whole entry): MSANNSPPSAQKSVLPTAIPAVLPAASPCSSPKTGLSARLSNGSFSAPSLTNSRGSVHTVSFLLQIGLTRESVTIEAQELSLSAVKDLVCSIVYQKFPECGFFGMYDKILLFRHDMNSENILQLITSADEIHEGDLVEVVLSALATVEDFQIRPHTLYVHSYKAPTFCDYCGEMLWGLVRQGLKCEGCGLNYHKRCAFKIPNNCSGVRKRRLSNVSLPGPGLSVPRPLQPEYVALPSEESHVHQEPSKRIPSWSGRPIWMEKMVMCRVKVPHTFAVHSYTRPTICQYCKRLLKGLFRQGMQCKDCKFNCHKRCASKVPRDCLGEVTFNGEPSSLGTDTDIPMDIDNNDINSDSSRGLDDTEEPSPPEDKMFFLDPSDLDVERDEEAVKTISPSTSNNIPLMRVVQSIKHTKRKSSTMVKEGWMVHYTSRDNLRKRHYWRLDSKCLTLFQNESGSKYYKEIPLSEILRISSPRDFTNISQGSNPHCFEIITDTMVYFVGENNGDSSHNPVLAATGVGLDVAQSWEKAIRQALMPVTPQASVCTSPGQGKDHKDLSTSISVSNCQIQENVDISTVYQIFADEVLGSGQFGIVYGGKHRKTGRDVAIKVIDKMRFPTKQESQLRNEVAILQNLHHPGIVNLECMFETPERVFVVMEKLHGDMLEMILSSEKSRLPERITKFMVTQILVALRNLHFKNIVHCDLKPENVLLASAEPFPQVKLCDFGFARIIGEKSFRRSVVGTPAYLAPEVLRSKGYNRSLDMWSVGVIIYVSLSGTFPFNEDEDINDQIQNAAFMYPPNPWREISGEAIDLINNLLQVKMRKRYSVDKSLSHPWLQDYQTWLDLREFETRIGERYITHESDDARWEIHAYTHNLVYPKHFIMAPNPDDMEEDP

[3] = target: T2, Serine/threonine-protein kinase D3 (Homo sapiens); conditions: at 1 µM
[4] = target: T3, cGMP-dependent protein kinase 1 (Homo sapiens) (UniProt Q13976); conditions: at 0.1 µM
T3 sequence (whole entry): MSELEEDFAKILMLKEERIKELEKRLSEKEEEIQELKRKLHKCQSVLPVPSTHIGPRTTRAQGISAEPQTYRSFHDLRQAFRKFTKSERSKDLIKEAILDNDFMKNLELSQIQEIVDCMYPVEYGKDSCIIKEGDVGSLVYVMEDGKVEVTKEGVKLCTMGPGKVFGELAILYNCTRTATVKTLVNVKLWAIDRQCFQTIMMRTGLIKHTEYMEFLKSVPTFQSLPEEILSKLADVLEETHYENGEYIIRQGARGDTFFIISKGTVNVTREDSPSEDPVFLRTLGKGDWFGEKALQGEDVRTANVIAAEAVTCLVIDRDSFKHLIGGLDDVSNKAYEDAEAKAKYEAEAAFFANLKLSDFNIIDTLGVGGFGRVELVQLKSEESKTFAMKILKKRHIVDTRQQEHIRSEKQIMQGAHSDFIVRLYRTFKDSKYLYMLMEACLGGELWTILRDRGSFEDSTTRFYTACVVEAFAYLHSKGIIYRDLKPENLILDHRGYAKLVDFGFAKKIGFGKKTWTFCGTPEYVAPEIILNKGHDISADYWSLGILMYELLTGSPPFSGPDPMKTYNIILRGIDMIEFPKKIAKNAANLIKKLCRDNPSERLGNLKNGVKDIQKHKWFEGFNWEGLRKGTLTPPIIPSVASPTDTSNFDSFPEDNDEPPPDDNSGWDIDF

[5] = target: T3, cGMP-dependent protein kinase 1 (Homo sapiens); conditions: at 1 µM
[6] = target: T4, cGMP-dependent protein kinase 2 (Homo sapiens) (UniProt Q13237); conditions: at 0.1 µM
T4 sequence (whole entry): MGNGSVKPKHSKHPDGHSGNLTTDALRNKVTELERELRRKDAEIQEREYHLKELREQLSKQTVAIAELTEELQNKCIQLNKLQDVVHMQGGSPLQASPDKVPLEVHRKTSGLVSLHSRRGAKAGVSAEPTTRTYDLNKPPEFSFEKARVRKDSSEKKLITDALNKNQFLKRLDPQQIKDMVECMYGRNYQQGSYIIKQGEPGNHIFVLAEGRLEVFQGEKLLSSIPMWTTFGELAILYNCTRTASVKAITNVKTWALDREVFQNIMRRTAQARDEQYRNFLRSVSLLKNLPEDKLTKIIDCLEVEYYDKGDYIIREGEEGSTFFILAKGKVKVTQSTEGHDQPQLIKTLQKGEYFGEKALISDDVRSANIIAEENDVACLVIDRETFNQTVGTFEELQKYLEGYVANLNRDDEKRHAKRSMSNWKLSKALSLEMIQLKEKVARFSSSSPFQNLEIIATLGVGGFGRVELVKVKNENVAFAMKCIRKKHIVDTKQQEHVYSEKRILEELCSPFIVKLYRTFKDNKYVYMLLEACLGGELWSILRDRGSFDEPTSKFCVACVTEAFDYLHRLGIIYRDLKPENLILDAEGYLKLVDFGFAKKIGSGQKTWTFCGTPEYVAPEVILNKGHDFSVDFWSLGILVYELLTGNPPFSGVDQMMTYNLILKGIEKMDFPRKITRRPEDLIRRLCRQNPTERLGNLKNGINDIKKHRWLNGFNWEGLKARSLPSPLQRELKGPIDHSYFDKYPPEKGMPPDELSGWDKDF

[7] = target: T4, cGMP-dependent protein kinase 2 (Homo sapiens); conditions: at 1 µM
[8] = target: T5, cAMP-dependent protein kinase catalytic subunit PRKX (Homo sapiens) (UniProt P51817); conditions: at 0.1 µM
T5 sequence (whole entry): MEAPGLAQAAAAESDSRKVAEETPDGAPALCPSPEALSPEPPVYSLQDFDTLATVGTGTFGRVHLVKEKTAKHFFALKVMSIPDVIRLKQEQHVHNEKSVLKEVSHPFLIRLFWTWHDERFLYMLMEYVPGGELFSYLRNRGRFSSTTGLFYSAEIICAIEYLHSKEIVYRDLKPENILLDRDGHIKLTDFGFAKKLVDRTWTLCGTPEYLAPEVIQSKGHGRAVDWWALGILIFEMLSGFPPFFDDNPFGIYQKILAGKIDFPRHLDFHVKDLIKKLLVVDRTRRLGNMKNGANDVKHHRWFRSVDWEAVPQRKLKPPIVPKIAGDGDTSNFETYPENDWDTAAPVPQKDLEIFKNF

[9] = target: T5, cAMP-dependent protein kinase catalytic subunit PRKX (Homo sapiens); conditions: at 1 µM
[10] = target: Rho-associated protein kinase 1 (Homo sapiens) (UniProt Q13464); conditions: at 0.1 µM;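 further: values are mean percent inhibition of ROCK1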
Chain of Rho-associated protein kinase 1 (Homo sapiens) (Q13464 2-1354 limits assumed): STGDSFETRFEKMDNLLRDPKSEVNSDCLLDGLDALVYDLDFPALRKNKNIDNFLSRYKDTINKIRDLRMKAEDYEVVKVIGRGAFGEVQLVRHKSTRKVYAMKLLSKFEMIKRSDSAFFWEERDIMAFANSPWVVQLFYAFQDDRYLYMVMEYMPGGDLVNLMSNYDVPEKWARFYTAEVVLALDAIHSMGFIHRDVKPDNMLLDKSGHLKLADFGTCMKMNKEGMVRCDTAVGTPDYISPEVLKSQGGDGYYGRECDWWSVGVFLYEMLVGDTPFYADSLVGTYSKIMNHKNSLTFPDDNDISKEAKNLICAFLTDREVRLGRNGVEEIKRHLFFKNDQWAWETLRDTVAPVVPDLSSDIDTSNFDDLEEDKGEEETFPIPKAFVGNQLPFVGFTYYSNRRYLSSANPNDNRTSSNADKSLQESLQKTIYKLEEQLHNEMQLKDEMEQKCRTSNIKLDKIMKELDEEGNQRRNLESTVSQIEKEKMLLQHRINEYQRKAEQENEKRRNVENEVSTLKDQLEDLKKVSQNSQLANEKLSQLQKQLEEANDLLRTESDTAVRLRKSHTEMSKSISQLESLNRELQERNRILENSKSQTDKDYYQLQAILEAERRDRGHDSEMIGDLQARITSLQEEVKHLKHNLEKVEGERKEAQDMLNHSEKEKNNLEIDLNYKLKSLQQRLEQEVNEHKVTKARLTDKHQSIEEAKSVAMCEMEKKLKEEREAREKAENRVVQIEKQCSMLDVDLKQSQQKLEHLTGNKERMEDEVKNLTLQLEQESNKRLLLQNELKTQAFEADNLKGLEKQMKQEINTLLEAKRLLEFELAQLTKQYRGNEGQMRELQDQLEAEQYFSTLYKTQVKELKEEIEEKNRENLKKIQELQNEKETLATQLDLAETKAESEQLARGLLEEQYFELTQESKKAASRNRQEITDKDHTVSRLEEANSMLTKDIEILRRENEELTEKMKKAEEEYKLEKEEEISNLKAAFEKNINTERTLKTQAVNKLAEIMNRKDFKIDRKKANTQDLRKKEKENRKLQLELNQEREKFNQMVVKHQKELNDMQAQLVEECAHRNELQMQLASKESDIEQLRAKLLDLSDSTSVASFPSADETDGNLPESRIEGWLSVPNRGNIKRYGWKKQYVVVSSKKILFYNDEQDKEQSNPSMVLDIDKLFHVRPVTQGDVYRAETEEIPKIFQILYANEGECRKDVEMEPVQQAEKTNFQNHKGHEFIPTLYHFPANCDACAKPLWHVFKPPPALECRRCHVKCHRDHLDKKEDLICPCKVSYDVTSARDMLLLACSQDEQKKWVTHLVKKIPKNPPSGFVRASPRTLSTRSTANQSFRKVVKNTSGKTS

| Compound | inhibition [1] | inhibition [2] | inhibition [3] | inhibition [4] | inhibition [5] | inhibition [6] | inhibition [7] | inhibition [8] | inhibition [9] | inhibition [10] |
| --- | --- | --- | --- | --- | --- | --- | --- | --- | --- | --- |
| COc1cc2ncn(-c3cc(OCc4ccccc4S(C)(=O)=O)c(C#N)s3)c2cc1OC | 4.79% | 4.75% | 5.43% | 4.3% | 5.27% | 3.46% | 5.2% | 1.34% | 2.89% | 3.62% |
| c1ccc(Nc2ncc(-c3ccccc3)o2)cc1 | 8.41% | 4.57% | 8.93% | 5.37% | 6.06% | 3.62% | 5.4% | 2.38% | 3.33% | 1.88% |
| NS(=O)(=O)c1ccc(NC=C2C(=O)Nc3ccc4ncsc4c32)cc1 | 79% | 19.4% | 76.3% | 6.31% | 28.6% | 18.4% | 61.7% | 2.2% | 12.2% | 15.5% |
| CS(=O)(=O)CCNCc1nc(-c2ccc3ncnc(Nc4ccc(OCc5cccc(C(F)(F)F)c5)cc4)c3c2)cs1 | 0.2% | 0.92% | 2.19% | 0.49% | 2.23% | 0.51% | 1.54% | 0.7% | -0.71% | -0.53% |
| COc1cc2ncnc(Nc3ccc4c(cnn4Cc4ccccc4)c3)c2cc1OC | 3% | 2.69% | 4.17% | 1.58% | 1.78% | 1.02% | 0.7% | 1.5% | 1.55% | 2.33% |
| COc1cccc(-n2ncc3c(N/N=C/c4ccc(C)cc4)ncnc32)c1 | 8.29% | 5.18% | 9.61% | 3.66% | 7.27% | 3.43% | 5.99% | 2.31% | 4.53% | 3.27% |
| Cc1ccc(C(=O)NC2CC2)cc1-c1ccc2[nH]ncc2c1 | 0.22% | -3.35% | -2.14% | -1.78% | 1.62% | -1.53% | -0.47% | -1.3% | -0.54% | -0.64% |
| NS(=O)(=O)c1ccc(Nc2cc(-c3cccc(O)c3)n[nH]2)cc1 | 7.41% | 6.55% | 8.42% | 5.01% | 5.23% | 3.66% | 5.03% | 3.04% | 2.25% | 1.47% |
